20 compounds from PubChem BioAssay (NCI) can be followed below.

Compounds without any hit were thinned out: in the full panel of roughly 83,000, 20% have a hit.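 Interpretation: 100, growth as untreated; towards 0, rising growth inhibition; 0, no net growth; 0 to -100, cell death. Compounds scoring below 10 were considered active.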 A number with no mark means an inactive call. The source made the active and inactive calls.

Common to all, as to experiment: NCI-60 one-dose screen, 48 h (100 = growth as untreated, 0 = no growth, -100 = all killed)
What all share (conditions): 10 µM unless noted

In test [1] the test system is SK-MEL-2 melanoma.
For test [2], the system named is EKVX NSCLC.
Test [3] concerns SN12C renal.
In test [4] the test system is UO-31 renal.
The test system of test [5] is TK-10 renal.
The test system of test [6] is ACHN renal.
The subject of test [7] is CAKI-1 renal.
In test [8] the test system is A498 renal.
The subject of test [9] is CCRF-CEM leukemia.
For test [10], the system named is MOLT-4 leukemia.

As to `CC(c1ccccc1)N1CSc2nc3ncncc3n2C1` (stereo not given), the growth in [1] is 57.2%; in test [2], 84.8%; in [3], 68.8%; in test [4] it was 47.6%; in test [5], 42.6%; in [6], 45.2%. For the same compound, the growth in [7] is 27.2%; in [8], 85.8%; in test [9], 23.1%; in [10] it was 18.2%.
`CCN(CC)CCn1c2ccc(O)cc2c2sc3cc(OC)ccc3c(=O)c21`: the growth in test [1] was 55.6%; in test [2], 43.5%; in [3] it was 21.5%; in [4] it was 26.8%; in test [5] it was 61.7%; in test [6] it was 12.4%. For the same compound, the growth in [7] is 14.5%; in test [8], 73.3%; in test [9], 21.8%; in test [10], 5.44% (active).
As to `NC(N)=Nc1ccc(Oc2cccc(Nc3cccc(C(F)(F)F)c3)c2)cn1`, the growth in test [1] is 64.8%; in test [2], 2.37% (active); in test [3], -13.7% (active); in test [4], 42.8%; in test [5], 70%; in test [6], 37.8%. In addition, the growth was 27.2% in [7], 18.1% in test [8], -9.05% (active) in [9] and 0.007% (active) in test [10].
On to `Cn1ccnc1C(=O)/C=C/c1ccc(CNC(=O)c2ccc(F)cc2)cc1`, for which the growth is 105% in test [1]; 53.5% in test [2]; 20% in [3]; 34.9% in test [4]; 75% in [5]; 43.4% in test [6]. Besides, the growth in [7] was 48%; in test [8], 63.7%; in test [9], 12.8%; in test [10], 9.84% (active).
For the compound `N#Cc1cccc(NC(=O)c2cc(-c3ccc(F)cc3F)ccc2O)c1`, the growth in test [1] was 0.79% (active); in test [2] it was 10.3%; in [3] it was 4.45% (active); in test [4] it was -14.2% (active); in test [5], 19.3%; in test [6], 5.79% (active). Also, the growth was -16.7% (active) in test [7], -33.1% (active) in test [8], 20.1% in [9] and 6.28% (active) in test [10].
As to `ClC(Cl)c1nc(-c2ccco2)n2nc(-c3ccccc3)cc2n1`, the growth is 89.6% in [1]; 4.01% (active) in [2]; 66.5% in test [3]; 35.3% in test [4]; 20.3% in test [5]; -23.9% (active) in test [6]. The growth in test [7] was -19.1% (active); in [8], -7.32% (active); in test [9], 89.8%; in test [10], 66.6%.
On to `CC(C)C[C@@H]1N[C@@]2(C(=O)Nc3ccccc32)[C@@H](c2ccc(F)cc2)[C@@H]1C(=O)c1ccc(O)cc1`, for which the growth is 102% in test [1]; 79.9% in test [2]; 96.5% in test [3]; 58.3% in test [4]; 120% in test [5]; 80.1% in test [6]. Moreover, the growth in [7] is 67.3%; in test [8], 94.5%; in test [9] it was 85%; in [10], 77.5%.
Turning to `O=C(NNc1nc2cc(F)ccc2n2cccc12)c1ccncn1`, the growth is 26.4% in test [1]; 11.2% in test [2]; 21.3% in test [3]; 18.6% in test [4]; 31.7% in [5]; 13.3% in test [6]. Further, the growth in test [7] is 16.5%; in test [8], 14.6%; in [9] it was 8.88% (active); in [10], 11.7%.
`O=S(=O)(NCCCNc1nccc(-n2cnc3ccccc32)n1)c1ccc(C(F)(F)F)cc1`: the growth in test [1] is 97.8%; in test [2] it was 75.1%; in test [3], 85.9%; in [4], 60.7%; in test [5], 95.7%; in test [6], 87.1%. For the same compound, the growth in test [7] is 60.5%; in [8], 72.1%; in [9], 70.9%; in test [10] it was 67%.
For `O=C(CSc1nnc(-c2ccc(Cl)cc2)n1-c1ccccc1)Nc1ccc(Br)cc1`, the growth was 80.9% in [1]; 24.9% in test [2]; -42.9% (active) in test [3]; -19.4% (active) in test [4]; -55.7% (active) in test [5]; -81.9% (active) in [6]. In addition, the growth in test [7] is -53.6% (active); in test [8], -60.8% (active); in test [9], 41%; in test [10], 61.1%.
As for `Fc1ccc(-c2cc3nc(C(Cl)Cl)nc(-c4ccc(F)cc4)n3n2)cc1`, the growth in test [1] is 108%; in test [2] it was 7.26% (active); in test [3], 49.2%; in [4] it was 29.3%; in [5] it was 13.2%; in test [6] it was -41.1% (active). Further, the growth was -18.3% (active) in test [7], -53.1% (active) in test [8], 33.1% in [9] and 12.4% in test [10].
Turning to `COC(=O)c1ccc(NC2=C/C(=N/S(=O)(=O)c3ccc(C(=O)O)cc3)c3ccccc3C2=O)cc1`, the growth was 4.1% (active) in [1]; 88.3% in test [2]; -71.3% (active) in [3]; -1.04% (active) in test [4]; 156% in test [5]; -11.2% (active) in [6]. Also, the growth in test [7] was 20.4%; in test [8], 119%; in test [9] it was 4.48% (active); in test [10], -15% (active).
Regarding `Cc1ccc2c(c1)C13C(=C2Br)CCCN1C(=O)c1ccccc13` (stereo not given), the growth in test [1] is 100%; in [2], 91.3%; in [3] it was 92.5%; in [4], 76.5%; in test [5], 99.9%; in test [6] it was 95.5%. Also, the growth in [7] is 75.8%; in test [8] it was 92.4%; in test [9], 79.7%; in test [10], 79.8%.
Regarding `NC(=O)c1cccc(C#CCNC[C@H]2C[C@@H](n3ccc4c(Cl)ncnc43)[C@H](O)[C@@H]2O)c1`, the growth in test [1] is 104%; in [2], 106%; in test [3] it was 99.5%; in test [4], 92.4%; in [5], 97.3%; in test [6], 106%. The growth was 94.4% in test [7], 94.7% in test [8], 102% in test [9] and 114% in test [10].
In the case of `CCO/C=N/C1=C(C#N)C(c2ccc(OC)cc2)c2sc3c(CC)cccc3c2O1` (stereo not given), the growth in test [1] was 41.4%; in test [2] it was 47.5%; in test [3], 43.6%; in test [4], 48.1%; in test [5], 69.3%; in test [6], 46.8%. In addition, the growth in test [7] is 50%; in test [8] it was 6.97% (active); in test [9] it was 22.4%; in test [10], 26.8%.
Consider `CCNC(=O)N1CCc2cc(OC)c(OCCc3ccc(OC)nc3)cc2C1c1ccc(OC)cc1C` (stereo not given), for which the growth in [1] is 30.1%; in [2], 61.8%; in test [3], 44.8%; in test [4] it was 40.3%; in [5], 59.9%; in test [6], 32.2%. The growth in test [7] is 33.7%; in test [8] it was 14.1%; in [9], 39.3%; in [10], 25.8%.
Consider `CCCCCCCn1cc2c(N[C@H](C)c3ccccc3)ncnc2n1`, for which the growth in test [1] is 123%; in test [2], 88.2%; in test [3] it was 99.2%; in test [4] it was 78.3%; in test [5], 126%; in test [6] it was 102%. Besides, the growth in [7] is 88.2%; in test [8] it was 87.6%; in test [9], 99.6%; in [10], 102%.
Turning to `COc1cc(OC)cc(C(=O)Nc2cccc(C#Cc3cccc4[nH]nc(N)c34)c2)c1`, the growth is -24.2% (active) in test [1]; 61.1% in [2]; 30.4% in test [3]; 32.2% in test [4]; 54.3% in [5]; 35.4% in [6]. Also, the growth in [7] was 24.5%; in [8], -19.2% (active); in test [9] it was 13%; in test [10], 20.5%.
For the compound `COc1cccc2c1CN(C(=O)c1ccc(O)c(C(=O)N3Cc4ccc(OCCC[P+](c5ccccc5)(c5ccccc5)c5ccccc5)cc4C3)c1)C2`, the growth in test [1] is 61.5%; in [2] it was 52.4%; in test [3], 90.4%; in [4], 77.3%; in test [5], 116%; in [6] it was 96.6%. Further, the growth is 82.3% in test [7], 107% in test [8], 71.1% in test [9] and 93.6% in test [10].
Consider `CCCCc1nc(/C=N/Nc2nc(Nc3ccccc3)nc(Nc3ccc(S(N)(=O)=O)cc3)n2)c(Cl)[nH]1`, for which the growth in test [1] was 65.8%; in test [2], 102%; in [3], 93.6%; in test [4], 85.4%; in test [5], 112%; in test [6], 100%. Moreover, the growth in test [7] was 105%; in test [8], 89.3%; in test [9], 12.5%; in [10], 41.4%.
